High-throughput results as filed in PubChem.
Sampled rows, rich in hits. Any-hit rate of the full collection: about 0.79%.
iPSC survival up – enhancers of single-cell hiPSC survival, primary screen, ATPlite luminescence; 100% = ROCK inhibitor wells, 0% = DMSO; survival enhancement, % at 20 µM; hit rate 0.044% among 360,000; in the data active means survival enhancement above about 18%;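 further: cells exposed to compounds for 16 hours before the ATP read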
DAGLB inhibitor – DAGLB lipase inhibitors, primary screen, biochemical, fluorescence, HTS; Diacylglycerol lipase-beta (Homo sapiens), Q8NCG7; hit rate 0.059% among 340,000; inhibition, % at 5.17 µM; HEK293T DAGLB membrane lysate, EnzChek fluorogenic substrate; in the data active means inhibition above about 34%;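 further: 0% = enzyme with vehicle and 100% = wells lacking enzyme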
Target sequence (Q8NCG7 whole entry, looked up): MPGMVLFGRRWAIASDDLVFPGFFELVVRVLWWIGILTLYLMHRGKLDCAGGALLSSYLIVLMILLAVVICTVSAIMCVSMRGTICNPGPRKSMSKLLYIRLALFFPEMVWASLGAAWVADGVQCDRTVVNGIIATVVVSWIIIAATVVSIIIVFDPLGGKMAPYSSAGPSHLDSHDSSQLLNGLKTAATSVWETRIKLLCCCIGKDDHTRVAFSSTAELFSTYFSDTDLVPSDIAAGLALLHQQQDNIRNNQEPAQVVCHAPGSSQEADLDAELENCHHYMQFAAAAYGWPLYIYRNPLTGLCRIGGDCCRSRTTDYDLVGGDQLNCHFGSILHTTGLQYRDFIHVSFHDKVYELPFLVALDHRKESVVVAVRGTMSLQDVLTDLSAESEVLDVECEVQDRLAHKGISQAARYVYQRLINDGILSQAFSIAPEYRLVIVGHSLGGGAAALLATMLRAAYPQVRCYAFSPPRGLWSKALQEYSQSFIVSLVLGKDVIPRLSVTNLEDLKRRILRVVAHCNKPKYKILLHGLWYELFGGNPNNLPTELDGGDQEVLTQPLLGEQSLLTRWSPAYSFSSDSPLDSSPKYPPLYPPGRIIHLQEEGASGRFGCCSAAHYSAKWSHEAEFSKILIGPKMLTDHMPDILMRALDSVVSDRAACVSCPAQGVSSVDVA
LANA-H2A inh – blockers of LANA interaction with H2A/H2B – biochemical, FP readout, HTS, primary screen. hit rate 0.6% among 320,000. inhibition, % (concentration not given with the values). Protein LANA1 (Human herpesvirus 8 type P (isolate GK18)), Q9QR71. cell-free LANA-H2A/H2B peptide, fluorescence polarization; in the data active means inhibition mostly above about 10%, no sharp cut-off; inactive means mostly below about 6.7%
HDAC3 inh – HDAC3 deacetylase inhibitors, primary screen, biochemical, fluorescence, cell-free homogeneous; inhibition, % at 8.3 µM; recombinant HDAC3, fluorogenic peptide/trypsin coupled; hit rate 0.15% among 320,000; Histone deacetylase 3 (Homo sapiens), O15379; in the data active means inhibition above about 26%, passing the limit was not always enough
* hit, by the source's call; . = not tested or not shown.

SMILES	iPSC survival up	DAGLB inhibitor	LANA-H2A inh	HDAC3 inh
CNC(=O)C[C@H]1C(=O)N(c2ccccc2)C[C@@H]1CSC	-1	3	.	.
CC(=O)c1ccc(COC(=O)c2cc3ccccc3oc2=O)cc1	1	-2	11*	-7
COc1cc(/C=C/C(=O)N2CCCC2)cc(OC)c1OC	2	-1	9.1*	-4
Cc1c(C(=O)Nc2ccc(F)cc2)cn2c(nc3ccccc32)c1C#N	-1	4	97*	-1
CC1CCCCN1CCNC(=O)c1ccc2c(c1)N(Cc1cccc(Cl)c1)C(=O)c1ccccc1S2=O (stereo unspecified)	-1	0	18*	2
COc1ccccc1NC(=O)C(C)OC(=O)C1COc2ccccc2O1 (stereo unspecified)	0	0	21*	0
CCCNC(=O)C1(C)CCCN(Cc2ccccc2F)C1 (stereo unspecified)	-2	.	.	.
Cc1c(Cl)sn(-c2ccc(Cl)cc2)c1=O	-4	5	.	.
CCc1ccccc1NC(=O)CSc1nnc(C2CC2)n1CC1CCCO1 (stereo unspecified)	-1	0	19*	0
CSCCC(NC(=O)c1ccccc1)C(=O)OCC(=O)NCc1ccco1 (stereo unspecified)	0	-3	-6	-6
COc1ccc(NC(=O)CSc2nc3c([nH]c4ccccc43)c(=O)n2C)cc1	0	-1	11*	-1
Cc1ccccc1CS(=O)(=O)c1nnc([C@H](Cc2ccccc2)NC(=O)OC(C)(C)C)o1	-2	3	-1	46*
Cc1c(NC(=O)c2ccc([N+](=O)[O-])o2)cccc1-c1nc2ncccc2o1	-1	0	4	3
CC[C@@](C)(NS(=O)(=O)OCC(Cl)(Cl)Cl)c1ccccc1	-2	-4	-2	1
Cn1cccc1/C=C1\SC(=O)N(c2ccc(O)cc2)C1=O	2	-32	7	-1
COc1cc(OC)c(N(C)C(=O)c2cn(C)c(=O)c3cc(OC)c(OC)cc23)cc1Cl	0	-1	-3	54*
Cc1ccccc1NS(=O)(=O)c1ccc(C(=O)NCC(c2ccco2)N(C)C)cc1 (stereo unspecified)	1	-1	20*	-14
C=CCNC(=S)N/N=C/c1ccc(C)c([N+](=O)[O-])c1	-2	-1	-3	9
O=C(OCn1ncc(Cl)c(Cl)c1=O)c1cccc(C(F)(F)F)c1	75*	1	-2	-2
Cc1cc(C)cc(NC(=S)N2CCN(c3ccccn3)CC2)c1	1	0	-2	-7
COc1ccccc1C(=O)Nc1ccc2c(c1)nc1n2CCN(Cc2ccccc2)C1	0	6	16*	-7
c1ccc(COc2ncnc3c2ncn3CCCNCc2cccs2)cc1	0	3	.	.
CCCN(CCC)Cc1c(C(=O)N/N=C/c2c[nH]c3ccccc23)nnn1-c1nonc1N	0	2	7	32*
CNC(=O)c1c(NC(=O)c2ccco2)sc2c1CCC2	0	-2	83*	0
CC(C)c1ccc(NC2CCCN(C(=O)CN3CCCCC3=O)C2)cc1 (stereo unspecified)	4	-2	.	.
SMILES	iPSC survival up	DAGLB inhibitor	LANA-H2A inh	HDAC3 inh
Cc1ccccc1C1CC(c2ccc(Br)cc2)Nc2nc(N)nn21 (stereo unspecified)	-3	5	17*	2
CCNC(=O)C1(C)CCN(Cc2ccccc2-c2ccccc2)C1 (stereo unspecified)	6	.	.	.
O=C(NCc1cccc(F)c1)c1cccc2c1C(=O)c1ccc(N3CCCC3)cc1S2(=O)=O	2	-7	25*	10
O=C(COC(=O)C(Cc1ccccc1)NC(=O)c1ccc(Cl)cc1)c1ccc(Cl)cc1 (stereo unspecified)	-1	-8	1	3
Cc1ccc(N(C(=O)c2csnn2)C(C(=O)NC2CCCC2)c2cccnc2)c(C)c1 (stereo unspecified)	-1	0	8	6
O=C(NC(Cc1c[nH]c2ccccc12)C(=O)O)OCC1c2ccccc2-c2ccccc21 (stereo unspecified)	2	.	.	.
COc1ccc(NC(=O)CSc2nc3cccnc3n2C)cc1	0	-1	38*	-4
C=C1[C@@H](O)[C@H](Cc2ccccc2)N(Cc2ccccc2Br)S1(=O)=O	4	6	.	.
CN(CCC#N)C(=S)NC(=O)c1ccc(S(=O)(=O)N2CCOCC2)cc1	0	-2	6	-1
COc1ccc2[nH]c3c(=O)n(CCCCC(=O)NCCN4CCCC4)c(=S)[nH]c3c2c1	4	-2	4	30*
COc1cc(NC(=O)NS(=O)(=O)c2ccc(C)cc2)cc(OC)c1	0	2	-3	3
CCOc1ccc(-c2c(=O)n(O)c3ccccc3[n+]2[O-])cc1	0	-6	3	1
COc1cccc(CNC(=O)c2ccc(NC(=O)C3=CSCCO3)cc2)c1	0	-3	5	0
O=C(CSc1ncnc2ccccc12)NCc1ccco1	-3	1	3	1
Cc1ccc(S(=O)(=O)N[C@@H](C)C(=O)N2CCC(C(=O)N3CCC[C@H]3C(=O)O)CC2)cc1	-1	4	7.6*	-3
CC(C)NC(=O)c1cc2nc(-c3ccco3)cc(C(F)(F)F)n2n1	-1	0	-7	-3
Cc1cc(Cl)ccc1OCCCC(=O)NO	-3	1	4	77*
CCc1ccc(CNC(=O)CN2C(=O)COc3ccccc32)cc1	0	0	12*	-3
Cc1ccccc1-c1cc(C(=O)NCc2cccc(C(F)(F)F)c2)n(CC2CC(c3cccnc3)=NO2)n1 (stereo unspecified)	2	0	0	25*
O=C(CC[C@H]1O[C@@H](n2cnc3c(NC(=O)c4ccccc4)ncnc32)[C@H](O)[C@@H]1O)NCC1CCCCC1	0	.	.	.
Cc1ccc(C(=O)Oc2ccc(-c3nnco3)cc2)o1	0	-2	1	100*
CCOc1cc2c3c(c1)C(C)CC(C)(C)N3C(=O)C2=O (stereo unspecified)	-1	4	-17	-1
Cc1cc(NC(=O)CCC(=O)N(CC(=O)NCC2CCCO2)c2ccc(C)c(C)c2)no1 (stereo unspecified)	2	0	0	-1
CC(C)(NS(=O)(=O)OCC(Cl)(Cl)Cl)c1ccccc1	-1	-2	43*	-5
O=C(OCC(=O)N1CCCC1)c1cnc(Cl)c(Cl)c1	-2	0	-6	0
CCSc1cnn(-c2ccccc2)c(=O)c1Cl	37*	-4	-4	6
CCOC(=O)C(N=Nc1nn[nH]n1)C(C)=O (stereo unspecified)	-2	-5	.	.
CCCCNC(=O)CCCCn1c(=S)[nH]c2c([nH]c3ccc(OC)cc32)c1=O	0	6	-2	2
O=C1NC2(CCCCC2)C(=O)N1Cc1ccc([N+](=O)[O-])cc1	-1	0	5	4
CC1(C)CC(=O)/C(=C\c2cccc([N+](=O)[O-])c2)C(C)(C)N1	36*	2	-4	0
